From the supplement of paper PMC4683952
Structures can show the parent of a compound that is named as a salt. The campaign covered roughly 1,200 compounds. About 50 (4%) showed activity. The entries come from a sample that favours actives as a whole. Unmarked numbers belong to inactive results. No stated cut-off is given here; in the data, all actives reach 1.3 or more but so do some inactives.

System: Lgr5 (MarsCy1-Lgr5-EGFP, U2OS)
Assay: cell-surface Lgr5 expression (SCi1 fluorescence, background-subtracted) relative to WT DMSO (fold of DMSO control); higher = more Lgr5 at the plasma membrane, active = hit call of the paper
Details: U2OS MarsCy1-Lgr5-EGFP stable; treatment time: overnight; 16 µM; library: Johns Hopkins Clinical Compound Library

Going from `CCNC(=O)CCC/C=C\C[C@@H]1[C@@H](/C=C/[C@@H](O)CCc2ccccc2)[C@H](O)C[C@@H]1O` [Bimatoprost] to `CCOC(=O)[C@H](CCc1ccccc1)N[C@H]1CCc2ccccc2N(CC(=O)O)C1=O` [Benazepril hydrochloride], the “cell-surface Lgr5 expression” value falls from 1.06 to 0.872.

Going from `C=C1c2c(Cl)ccc(O)c2C(O)=C2C(=O)[C@]3(O)C(O)=C(C(N)=O)C(=O)[C@@H](N(C)C)[C@@H]3[C@@H](O)[C@H]12.O=C(O)c1cc(S(=O)(=O)O)ccc1O` [Meclocycline sulfosalicylate salt] to `Cc1cc(O)c(C(=O)N[C@@H](C(=O)N[C@@H]2C(=O)N3C(C(=O)O)=C(CSc4nnnn4C)CS[C@H]23)c2ccc(O)cc2)cn1` [Cefpiramide], the “cell-surface Lgr5 expression” value rises from 0.705 to 0.869.

Compared with `O=C([O-])CC(O)(CC(=O)[O-])C(=O)[O-].[Li+].[Li+].[Li+]` [Tri-lithium citrate], `O=S(=O)(O)CCS` [Mesna (2-Mercaptoethanesulfonic acid)] is lower in “cell-surface Lgr5 expression” value: 1.06 for the first, 0.844 for the second.

Going from `CCSc1ccc2c(c1)N(CCCN1CCN(C)CC1)c1ccccc1S2` [Thiethylperazine malate] to `CCN(CC)CC#CCOC(=O)C(O)(c1ccccc1)C1CCCCC1` (centres undefined) [Oxybutynin chloride], the “cell-surface Lgr5 expression” value falls from 1.12 to 0.687.

First: Cc1cc2c(OCC(CNC(C)(C)C)OC(=O)c3ccccc3)cccc2[nH]1 (centres undefined) [Bopindolol Maleate]
Second: c1ccc(Cc2nc3ccccc3[nH]2)cc1 [Bendazol (2-Benzylbenzimidazole)]
The “cell-surface Lgr5 expression” value of the first is higher: 1.3 for the first, 1.05 for the second.

Compared with `C[n+]1c2cc(N)ccc2cc2ccc(N)cc21.Nc1ccc2cc3ccc(N)cc3nc2c1` [Acriflavine hydrochloride], `Cc1cc(/C=C/c2ccc3cc(N(C)C)ccc3[n+]2C)c(C)n1-c1ccccc1` [Pyrvinium pamoate] is lower in “cell-surface Lgr5 expression” value: 1.44 for the first, 1.09 for the second.

Going from `CO[C@@H]1[C@@H](O[C@@H]2O[C@H](C)[C@@H](O[C@H]3C[C@@](C)(O)[C@@H](OC(=O)CC(C)C)[C@H](C)O3)[C@H](N(C)C)[C@H]2O)[C@@H](CC=O)C[C@@H](C)[C@@H](O)/C=C/C=C/C[C@@H](C)OC(=O)C[C@H]1OC(C)=O` [Josamycin] to `CC(=O)[C@H]1CC[C@H]2[C@@H]3C[C@H](C)C4=CC(=O)CC[C@]4(C)[C@H]3[C@@H](O)C[C@]12C` [Medrysone (6-alpha-Methyl-11-beta-Hydroxyprogesterone)], the “cell-surface Lgr5 expression” value rises from 1.1 to 1.27.

Going from `O=c1[nH]c(=O)n([C@H]2C[C@H](O)[C@@H](CO)O2)cc1F` [Floxuridine (5-fluorodeoxyuridine)] to `Nc1nc(Cl)nc2c1ncn2[C@H]1C[C@H](O)[C@@H](CO)O1` [Cladribine (2-chloro,2-deoxyadenosine)], the “cell-surface Lgr5 expression” value rises from 0.664 to 0.832.

First: CCC(C(=O)OCCN(CC)CC)c1ccccc1 (centres undefined) [Butetamate (Butethamate)]
Second: CCOc1ccc(NC(C)=O)cc1 [Phenacetin (acetophenetidin)]
The “cell-surface Lgr5 expression” value of the first is lower: 1.2 for the first, 1.24 for the second.

First: C[Se]CCC(N)C(=O)O [Seleno-D, L-methionine]
Second: NCCCC(N)(C(=O)O)C(F)F (racemic)
The “cell-surface Lgr5 expression” value of the first is lower: 1.08 for the first, 1.18 for the second.

Going from `CC(=O)OCC(=O)[C@H]1CC[C@H]2[C@@H]3CCC4=CC(=O)CC[C@]4(C)[C@H]3CC[C@]12C` to `CC(=O)[C@H]1CC[C@H]2[C@@H]3CCC4=CC(=O)CC[C@]4(C)[C@H]3CC[C@]12C` [Progesterone], the “cell-surface Lgr5 expression” value rises from 1.01 to 1.16.

Compared with `CCCCCC(=O)O[C@]1(C(C)=O)CC[C@H]2[C@@H]3CCC4=CC(=O)CC[C@]4(C)[C@H]3CC[C@@]21C` [Progesterone caproate (17alpha-hydroxyprogesterone)], `CC(=O)O[C@]1(C(C)=O)CC[C@H]2[C@@H]3CCC4=CC(=O)CC[C@]4(C)[C@H]3CC[C@@]21C` [Hydroxyprogesterone acetate (17alpha-Acetoxyprogesterone)] is higher in “cell-surface Lgr5 expression” value: 1.05 for the first, 1.21 for the second.

Compared with `CC(=O)[C@@]1(O)CC[C@H]2[C@@H]3C[C@H](C)C4=CC(=O)CC[C@]4(C)[C@H]3CC[C@@]21C` [6α-Methyl-17α-hydroxy-progesterone (Medroxyprogesterone)], `CCCCCC(=O)O[C@]1(C(C)=O)CC[C@H]2[C@@H]3CCC4=CC(=O)CC[C@]4(C)[C@H]3CC[C@@]21C` is lower in “cell-surface Lgr5 expression” value: 1.45 for the first, 1.11 for the second.

First: [Br-].[K+] [Potassium bromide]
Second: O=S(=O)(O)CCS [Mesna (2-Mercaptoethane Sulfonic Acid Sodium Salt)]
The “cell-surface Lgr5 expression” value of the first is higher: 0.93 for the first, 0.815 for the second.

Compared with `O=P([O-])(O)O.[Na+]` [Sodium phosphate monobasic], `[Na+].[O]=[Bi](=[O])[O-]` [Sodium bismuthate] is lower in “cell-surface Lgr5 expression” value: 1.11 for the first, 0.965 for the second.

First: CC1=C(C/C=C(\C)CCC[C@H](C)CCC[C@H](C)CCCC(C)C)C(=O)c2ccccc2C1=O [Vitamin K1 (Phylloquinone, phytonadione)]
Second: Cc1onc(-c2ccccc2)c1C(=O)N[C@@H]1C(=O)N2[C@@H]1SC(C)(C)[C@@H]2C(=O)O [Oxacillin]
The “cell-surface Lgr5 expression” value of the first is higher: 0.865 for the first, 0.726 for the second.

Compared with `NS(=O)(=O)c1cc2c(cc1C(F)(F)F)NC(Cc1ccccc1)NS2(=O)=O` (centres undefined) [Bendroflumethiazide], `N=C(N)N1Cc2ccccc2C(O)C1` (centres undefined) [4-Hydroxydebrisoquin] is higher in “cell-surface Lgr5 expression” value: 1.02 for the first, 1.07 for the second.

Going from `CCCC(O)C(CC)CO` (centres undefined) [Ethohexadiol (2-Ethyl-1,3-hexanediol)] to `CCOc1ccc(NC(=O)CC(C)O)cc1` (centres undefined) [Bucetin], the “cell-surface Lgr5 expression” value rises from 1.04 to 1.29.

Compared with `Clc1ccc(CO/N=C(\Cn2ccnc2)c2ccc(Cl)cc2Cl)c(Cl)c1` [Oxiconazole nitrate], `Cc1c(C)c2c(c(C)c1O)CCC(C)(COc1ccc(CC3SC(=O)NC3=O)cc1)O2` (centres undefined) [Troglitazone] is higher in “cell-surface Lgr5 expression” value: 0.871 for the first, 1.09 for the second.

Going from `O=[N+]([O-])c1ccc(/C=N/O)o1` [Nifuroxime] to `Oc1cccc(O)c1O` [Pyrogallol], the “cell-surface Lgr5 expression” value rises from 0.992 to 1.15.

First: O.[Al+3].[Al+3].[Cl-].[OH-].[OH-].[OH-].[OH-].[OH-] [Aluminum chlorohydrate]
Second: C[C@H]1C[C@@H]2[C@H]([C@@H](O)C[C@@]3(C)[C@H]2CC[C@]3(O)C(=O)CO)[C@@]2(C)C=CC(=O)C=C12 [Methylprednisolone (6-alpha-Methylprednisolone)]
The “cell-surface Lgr5 expression” value of the first is lower: 0.754 for the first, 1.12 for the second.

Going from `C[C@]12C=CC(=O)C=C1CC[C@@H]1[C@@H]2[C@@H](O)C[C@@]2(C)[C@H]1CC[C@]2(O)C(=O)COP(=O)(O)O` [Prednisolone sodium phosphate] to `Cc1cc2nc3c(=O)[nH]c(=O)nc-3n(C[C@H](O)[C@H](O)[C@H](O)COP(=O)(O)OP(=O)(O)OC[C@H]3O[C@@H](n4cnc5c(N)ncnc54)[C@H](O)[C@@H]3O)c2cc1C` [Flavin adenine dinucleotide], the “cell-surface Lgr5 expression” value falls from 1.25 to 1.01.

For `N[C@H]1C(O)O[C@H](CO)[C@@H](O)[C@@H]1O` (some centres undefined) [Glucosamine], the “cell-surface Lgr5 expression” value was 1.06.

In the case of `Cc1scc2c1N(C(=O)CN1CCN(C)CC1)c1ccccc1NC2=O` [Telenzepine], the “cell-surface Lgr5 expression” value is reported as 1.3 (active).
`Nc1ncn([C@H]2C[C@H](O)[C@@H](CO)O2)c(=O)n1` [Decitabine (5-aza-2-deoxycytidine)] was tested, and the “cell-surface Lgr5 expression” value was 1.47 (active).
With `CCN(CC)CCOCCOC(=O)C(CC)(CC)c1ccccc1` [Oxeladin citrate salt] the “cell-surface Lgr5 expression” value was 1.48 (active).
With `CC1(C)O[C@@H]2C[C@H]3[C@@H]4C[C@H](F)C5=CC(=O)CC[C@]5(C)[C@H]4[C@@H](O)C[C@]3(C)[C@]2(C(=O)CO)O1` the “cell-surface Lgr5 expression” value was 1.55 (active).
`CC1(C)O[C@@H]2C[C@H]3[C@@H]4C[C@H](F)C5=CC(=O)C=C[C@]5(C)[C@H]4[C@@H](O)C[C@]3(C)[C@]2(C(=O)CO)O1` [Flunisolide] was tested, and the “cell-surface Lgr5 expression” value was 1.47 (active).
For `C[C@]12CCC(=O)C=C1CC[C@@H]1[C@@H]2[C@@H](O)C[C@@]2(C)[C@H]1CC[C@]2(O)C(=O)COC(=O)CCC(=O)O` [Hydrocortisone hemisuccinate monohydrate], the “cell-surface Lgr5 expression” value was 1.36 (active).
In the case of `C[C@]12CCC(=O)C=C1CC[C@@H]1[C@@H]2[C@@H](O)C[C@]2(C=O)[C@@H](C(=O)CO)CC[C@@H]12` [Aldosterone], the “cell-surface Lgr5 expression” value is reported as 1.55 (active).
`CCC(=O)[C@@]1(C)[C@H](C)C[C@H]2[C@@H]3CCC4=CC(=O)C=C[C@]4(C)[C@H]3[C@@H](O)C[C@@]21C` [Rimexolone] was tested, and the “cell-surface Lgr5 expression” value was 1.39 (active).
In the case of `C[C@]12C=CC(=O)C=C1CC[C@@H]1[C@@H]2[C@@H](O)C[C@@]2(C)[C@H]1CC[C@]2(O)C(=O)COP(=O)(O)O` [Prednisolone 21-phosphate, disodium salt], the “cell-surface Lgr5 expression” value is reported as 1.41 (active).
`CC1(C)O[C@@H]2C[C@H]3[C@@H]4CCC5=CC(=O)C=C[C@]5(C)[C@H]4[C@@H](O)C[C@]3(C)[C@]2(C(=O)CO)O1` was tested, and the “cell-surface Lgr5 expression” value was 1.44 (active).
`CCCCOc1ccc(CC(=O)NO)cc1` [Bufexamac] was tested, and the “cell-surface Lgr5 expression” value was 1.82 (active).
In the case of `CC(=O)OCC(=O)[C@@]1(O)CC[C@H]2[C@@H]3CCC4=CC(=O)C=C[C@]4(C)[C@@]3(Cl)[C@@H](Cl)C[C@@]21C` [Dichlorisone acetate], the “cell-surface Lgr5 expression” value is reported as 1.55 (active).
For `CC1(C)O[C@@H]2C[C@H]3[C@@H]4CCC5=CC(=O)CC[C@]5(C)[C@@]4(F)[C@@H](O)C[C@]3(C)[C@]2(C(=O)CCl)O1` [Halcinonide], the “cell-surface Lgr5 expression” value was 1.71 (active).
With `CC(=O)OCC(=O)[C@@]1(O)CC[C@H]2[C@@H]3CCC4=CC(=O)CC[C@]4(C)[C@@]3(F)[C@@H](O)C[C@@]21C` the “cell-surface Lgr5 expression” value was 1.35 (active).
